# Shown are actives, neighbours in structure and some others; about 12% of the full set was active somewhere.
# HP1b binding inh: HTS for Inhibitors of HP1-beta Chromodomain Interactions with Methylated Histone Tails | Chromobox protein homolog 1 (Homo sapiens), P83916 | AlphaScreen HP1-beta / biotin-H3K9me3 peptide binding | Potency, µM (titrated, usually from 114 µM), inactives show at the top dose activity change, negative = inhibition, hits mostly inhibitors | actives 0.56% (n = 390,000) | AID 540317, 2011; further: nearly all actives have a fitted effect of over 70% in size
#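 Compound inhibition of the preformed complex between 50 nM HP1-beta and 50 nM biotinylated H3K9me3 peptide was read by AlphaScreen. Buffer was PBS pH 7.4 with 0.01% Tween-20. Incubations ran 30 min at room temperature, with 10 ug/mL donor/acceptor beads.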
# G9a block: qHTS Assay for Inhibitors of Histone Lysine Methyltransferase G9a; Histone-lysine N-methyltransferase EHMT2 (Homo sapiens), Q96KQ7; G9a H3K9 monomethylation, AlphaScreen, 2 h; Potency, µM (highest dose often 102 µM), inactives show at the top dose activity, negative = inhibition, hits mostly inhibitors; actives 8.8% (n = 350,000); AID 504332, 2011; further: on the % scale 0 is the no-effect control and ±100 the full control effect; nearly all actives have a fitted effect of over 75% in size
#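 AlphaScreen read-out: biotin-H3K9 peptide (500 nM) methylation by 20 nM enzyme with 20 uM SAM, 2 h at room temperature after 15 min compound preincubation; anti-monomethyl H3K9 antibody plus donor/acceptor beads, 10 min dark.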
# Sfp PPTase inh: qHTS Assay for Inhibitors of Bacillus subtilis Sfp phosphopantetheinyl transferase (PPTase). Potency, µM, inactives show largest response in the series, negative = inhibition, actives largely listed as inhibitors. AID 1490, 2009. actives 3.5% (n = 310,000). 4'-phosphopantetheinyl transferase ffp (Bacillus subtilis), Q9F4F7. Biochemical Sfp PPTase activity, qHTS;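 further: the enzyme is Sfp with the accession as filed and its product quenches rhodamine fluorescence; 0% = enzyme reaction without inhibitor and -100% = no enzyme wells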
#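 With Hepes-Na pH 7.6 buffer containing 10 mM MgCl2, Sfp (15 nM) modified BHQ-2-YbbR (12.5 uM) using rhodamine-CoA (5 uM). Two reads 30 minutes apart at 525/598 nm yielded each well's rate.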
# BAZ2B block: qHTS Assay for Inhibitors of BAZ2B. AlphaScreen BAZ2B-H3K14Ac peptide displacement. actives 4.4% (n = 360,000). Bromodomain adjacent to zinc finger domain protein 2B (Homo sapiens), Q9UIF8. Potency, µM (titrated, usually from 114 µM), without a hit: at the top dose activity change, negative = inhibition, hits mostly inhibitors; further: on the % scale 0 is the no-effect control and ±100 the full control effect; nearly all actives have a fitted effect of over 60% in size
#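 In this displacement format the biotinylated H3(5-23) peptide acetylated at Lys14 serves as ligand at 50 nM, with BAZ2B at 50 nM in PBS pH 7.4 containing 0.01% Tween-20. Donor and acceptor beads are 10 ug/mL final.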
# JMJD2A Tudor: qHTS Assay for Inhibitors of JMJD2A-Tudor Domain; Lysine-specific demethylase 4A (Homo sapiens), O75164; AlphaScreen JMJD2A-Tudor / H3K4me3 peptide binding; Potency, µM (titrated, usually from 114 µM), without a hit: at the highest dose activity change, negative = inhibition, actives largely listed as inhibitors; actives 4.4% (n = 390,000); AID 504339, 2011; further: on the % scale 0 is the no-effect control and ±100 the full control effect; nearly all actives have a fitted effect of over 50% in size
# * = called active by the depositor; ? = inconclusive; . = not tested or not shown; [ ] = remark or other dose. The call rests on the fitted dose curve; in most records, active means well fitted curve in the direction sought with a large enough effect; inconclusive means small, poorly fitted or top-dose-only effect, or another doubt; inactive means no such curve, though single readings can be large; an effect the other way counts as inactive or inconclusive. Potency means the concentration at half of the fitted maximal effect.
SMILES,HP1b binding inh,G9a block,Sfp PPTase inh,BAZ2B block,JMJD2A Tudor
O=c1[nH]c2ccc(S(=O)(=O)N3CCN(S(=O)(=O)c4c(F)cccc4F)CC3)cc2[nH]c1=O,.,.,.,.,-30%
CN(C)c1ccc(NC(N)=S)cc1,-1%,10µM*,-20%,?,-32%
NN1C(=O)/C(=C\c2ccco2)SC1=S,-24%,25µM*,3.2µM*,45µM*,?
C=CCn1c(CC(=O)OC)csc1=Nc1ccc(C(C)=O)cc1,-12%,?,9%,?,-12%
COc1ccc(OC)c(/C=N/NC(=O)c2ccc(=O)[nH]n2)c1,12%[57 µM],-15%[59 µM],0%,-35%,-13%
COc1ccc(N2CCN(C(=O)c3ccc(C)c(NC(=O)C4=C(C)OCCS4)c3)CC2)cc1,22%,40µM*,9%,45µM*,?
CCNC(=O)NC(=O)CSc1ccc(S(=O)(=O)N(C)C2CCCCC2)cn1,3%,11%[12.7 µM],.,8%,-11%
COc1ccc(-c2c3c([nH]c(=S)c2C#N)CCC3)cc1,-16%,?,22µM*,1%,45µM*
CCC/C(=C1/C(=O)CC(C)(C)C(C(=O)OC)C1=O)N1CCCC1 (stereo unspecified),19%,71µM*,-5%,-10%,-26%
CCCCc1ccc(NC(=S)N2CCN(c3ccccn3)CC2)cc1,25%,?,24%,-25%,-15%
Cc1ccc(C(=O)O)cc1-n1c(C)cc(C=O)c1C,15%,?,22%,79µM*,-30%
CCOc1ccc(NC(=O)CN(C)C(=O)c2n[nH]c(=O)c3ccccc23)cc1OCC,8%,-3%,.,-2%,?
NNC(=S)NCc1ccco1,1%,4%,40µM*,-35%,89µM*
COc1ccc(/C=N/Nc2ccccn2)cc1OC,27%,1%,56µM*,-27%,-20%
COc1ccccc1OCCOc1ccc(/C=C2\C(=N)N3N=C(S(C)(=O)=O)SC3=NC2=O)cc1,-14%,3%[2.33 µM],-6%,50µM*,22µM*
Cc1cc(Cl)c(OCCCN2CCCCC2)c(Br)c1,?,?,-5%,50µM*,28µM*
CCOC(=O)C(C)Sc1nc2c(c(=O)[nH]c(=O)n2C)n1CCc1ccccc1 (stereo unspecified),-18%,?,-5%,-12%,0%
COc1cccc(/C=C2\SC(=S)N(c3cccnc3)C2=O)c1OC,-1%,?,-3%,-13%,-34%[57.1 µM]
C=CCNc1nnc(SC2CC(=O)N(c3ccc(OC)cc3)C2=O)s1 (stereo unspecified),-34%,8.9µM*,?,-7%,45µM*
CCCCC(=O)Nc1ccc(OCc2cc(=O)n3c(C)csc3n2)cc1,54%,8%[59 µM],.,4%,-11%
COc1ccc(-c2n[nH]c(=S)n2/N=C/c2cccn2C)cc1,?,1.1µM*,-3%,-35%,6.3µM*
O=c1cc(O)nc(-c2ccccc2)s1,-23%,45µM*,13µM*,-14%,-9%[57.1 µM]
Cc1noc(C)c1-c1nccc(NCc2ccccc2)n1,.,-49%[0.501 µM],?,.,.
Cn1c(Cn2nnc3ccccc32)nnc1SCC(=O)Nc1ccc2c(c1)OCO2,26%,-4%[12.7 µM],12%,6%,-7%
Nc1nc(-c2cccc(NS(=O)(=O)c3ccccc3)c2)cs1,-16%,45µM*,0%,?,?
SMILES,HP1b binding inh,G9a block,Sfp PPTase inh,BAZ2B block,JMJD2A Tudor
O=C(NCc1ccccc1Cl)c1ccc2c(O)c(S(=O)(=O)c3ccccc3)c(=O)[nH]c2c1,26%,?,.,?,-9%
C(/C=C/c1ccco1)=N/N1CCN(c2ccccc2)CC1,?,40µM*,0%,28µM*,?
CCC1Nc2ncnc(N3CCCCC3)c2N(Cc2ccc(Cl)cc2)C1=O (stereo unspecified),56%,.,.,.,?
CNC(=S)NNC(=O)COc1cccc(C)c1C,10%,7.9µM*,32%,3%,40µM*
O=C(CSc1nc2ccccc2o1)Nc1nc2ccc(Br)cc2s1,55%,45µM*,13%,-17%,-21%[11.4 µM]
Fc1ccc(N/N=C/c2cccnc2)c(F)c1,18%,32µM*,-6%,-26%,-24%
CCOc1ccc(Nc2nc(C)c(NC(=O)c3cccc(OC)c3)c(Nc3ccc(OCC)cc3)n2)cc1,-9%,11µM*,.,?,?
O=[N+]([O-])c1ccc(OCCCCN2CCc3ccccc3C2)cc1,?,35µM*,-28%,79µM*,20µM*
O=C(Cc1ccc([N+](=O)[O-])cc1)NC1CCCCCC1,17%,.,-3%,14%[57.1 µM],-13%
CN(C)c1ccc(N=Nc2ccccc2C(=O)OCC(=O)N2CCCC2)cc1,?,25µM*,-8%,40µM*,56µM*
O=C(Cn1nnc2ccccc2c1=O)NCCc1ccc(F)cc1,.,2%[59 µM],7%,-29%,.
O=C(NCCc1ccccc1)C(c1ccccc1F)N(C(=O)c1csnn1)C1CC1 (stereo unspecified),23%,11%,19%,3%,-1%
O=C1c2ccc(-c3ccc(Cl)c(C(F)(F)F)c3)cc2S(=O)(=O)c2cccc(C(=O)N3CCN(c4ccc(Cl)cn4)CC3)c21,-9%,.,.,.,?
O=C(C=Cc1ccco1)N1CCOCC1,9%[57 µM],.,.,.,-10%
Cc1ccc(Nc2nc(-c3sc(N)nc3C)cs2)cc1,?,.,?,40µM*,50µM*
CCn1c(SCC(=O)OC)nc2sc3c(c2c1=O)CCC3,?,.,6%,50µM*,50µM*
O=C(O)c1ccc(CSc2nnnn2-c2ccc(F)cc2)cc1,-7%,-12%,14%,-1%,-10%
CC(C)(C)OC(=O)NCCc1nnc(SCC(=O)c2ccc(Cl)cc2)o1,6%,-3%[12.7 µM],-37%,-24%,-18%
CCc1ccc(NC(=O)C(C)OC(=O)c2cccc(S(=O)(=O)N3CCc4ccccc4C3)c2)cc1 (stereo unspecified),28%,7.9µM*,89µM*,15%,-19%
O=C1C(Cl)=C(NCCN2CCCCC2)C(=O)c2ccccc21,-25%,50µM*,1%,?,?
Cc1ccc(NCSc2ccc(Cl)cc2)cc1,-10%[57 µM],.,.,.,-33%
Cc1ccc(-n2nnnc2SCc2nc3sc(C)c(C)c3c(=O)[nH]2)cc1,22%,-7%[59 µM],-4%,-7%,-3%
CC(C)c1ccc(NC(=O)C(Cc2ccccc2)NS(=O)(=O)c2ccc3c(c2)oc(=O)n3C)cc1 (stereo unspecified),34%,-3%[59 µM],.,-5%[57.1 µM],1%
N#Cc1c(=O)c2nc(NCc3ccccc3)ncc2n2ccccc12,43%,-21%[12.7 µM],4%,?,50µM*
O=S(=O)(c1cccc2ccccc12)N1CCCCC1,66%,.,2%,8%,24%
CS(=O)(=O)c1ccc(C(=O)N2CCN(C(=O)c3ccco3)CC2)cc1,30%,-26%,.,-3%,5%

# Source: PubChem BioAssay
